FBPA Giardia inh: inhibitors of Giardia lamblia fructose-1,6-bisphosphate aldolase; A8B2U2; purified Giardia FBPA; Potency, µM (titrated, usually from 59.6 µM), usual class: inhibitors; 0.71% of 290,000 active; note: nearly all actives have a fitted effect of over 55% in size
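Giardia FBPA (40 nM reagent) was preincubated 10 min at RT with compound (up to 57.5 uM final), then substrate plus GAPDH/TPI/NAD/arsenate coupling system with diaphorase/resazurin was added; resorufin fluorescence (525/598 nm) was read after 20 min.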
RE007 growth inh: less growth of the S. pombe RE007 Vpr strain. AID 651644. 0.21% of 360,000 active. S. pombe RE007 Vpr strain, BacTiter-Glo ATP luminescence, 24 h. Potency, µM (doses to about 92.2 µM), most hits filed as inhibitors; active = well fitted falling curve with a large enough effect; inconclusive = small, poorly fitted or top-dose-only effect; inactive = no such curve, though single readings can be large or run the other way; note: nearly all actives have a fitted effect of over 50% in size
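Fission yeast strain RE007, carrying one chromosomally integrated HIV-1 vpr copy, was seeded at OD 0.01 in PMG+AL medium with 23 nL pinned compound. After 24 h at 30 °C and 99% humidity, viability was read by BacTiter-Glo luminescence.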
LmPK inhibitor: LmPK (Leishmania mexicana) enzyme inhibition; AID 1721; purified LmPK, Kinase-Glo ATP luminescence, 1 h; Potency, µM (doses to about 57.5 µM), usual class: inhibitors; 0.37% of 290,000 active; Q27686
Target sequence (Q27686 whole entry, looked up): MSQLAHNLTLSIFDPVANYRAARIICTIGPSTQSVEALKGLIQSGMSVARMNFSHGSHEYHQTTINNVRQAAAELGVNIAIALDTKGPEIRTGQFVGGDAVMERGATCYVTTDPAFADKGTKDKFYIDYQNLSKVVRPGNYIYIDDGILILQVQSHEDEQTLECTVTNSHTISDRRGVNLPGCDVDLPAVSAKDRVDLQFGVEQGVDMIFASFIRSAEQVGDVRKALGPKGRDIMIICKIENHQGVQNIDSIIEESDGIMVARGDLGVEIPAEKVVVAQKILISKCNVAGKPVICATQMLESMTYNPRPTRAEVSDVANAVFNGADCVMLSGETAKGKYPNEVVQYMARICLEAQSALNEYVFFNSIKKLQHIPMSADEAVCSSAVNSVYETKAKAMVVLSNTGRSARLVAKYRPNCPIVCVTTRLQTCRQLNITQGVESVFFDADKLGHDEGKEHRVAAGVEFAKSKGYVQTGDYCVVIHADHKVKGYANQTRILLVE
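ATP generated from ADP (0.1 mM) and PEP (0.5 mM) by 0.1 nM LmPK over 1 h at room temperature (pH 7.2 imidazole buffer) was detected by coupled luciferase luminescence. Values were normalized to uninhibited and no-enzyme wells.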
TbPYK inhibitor: inhibitors of Trypanosoma brucei pyruvate kinase | Q57TT1 | TbPYK enzyme, Kinase-Glo Plus ATP luminescence, 45 min | Potency, µM (doses to about 76.8 µM), most hits filed as inhibitors | 0.12% of 410,000 active; note: nearly all actives have a fitted effect of over 50% in size
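Luminescence from Kinase-Glo Plus, added after a 45-minute room-temperature reaction, served as the end-point read-out. The enzyme and substrate were preincubated with compound before ADP (130 uM final) initiated turnover. Concentration-effect curves came from normalized qHTS data.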
Shiga toxin inh: inhibitors of Shiga toxin in Vero cells; Vero cells, Shiga toxin protein synthesis inhibition reporter; 9.2% of 290,000 active; inhibition, % at 38.7 µM; in the data active = inhibition mostly above about 28%, no sharp cut-off; inactive = mostly below about 43%
CHX counter: affects cycloheximide protein synthesis inhibition readout, counter-screen; cell reporter, cycloheximide protein synthesis inhibition counterscreen; max response, %; 12% of 300,000 active; in the data active = max response mostly above about 13%, no sharp cut-off; inactive = mostly below about 14%; note: read at 38.3 µM for the half of the compounds with a filed dose
A number is an active result; – = inactive; ? = inconclusive; · = no result shown. The full list was thinned out, with hits kept by preference. Unless noted, calls come from the whole dose curve; as a rule, active = well fitted curve in the direction sought with a large enough effect; inconclusive = small, poorly fitted or top-dose-only effect, or another doubt; inactive = no such curve, though single readings can be large; an effect the other way counts as inactive or inconclusive.

SMILES	FBPA Giardia inh	RE007 growth inh	LmPK inhibitor	TbPYK inhibitor	Shiga toxin inh	CHX counter
CCCCCCN1C=CC(=C2C(=O)c3ccccc3C2=O)C=C1	–	–	?	–	46	37
Cc1cc(C(=O)COc2ccccc2Cl)c(C)n1-c1ccc2c(c1)OCO2	–	–	–	–	93.1	52.7
CN(C(=O)c1ccc(Br)o1)C1CCCCC1	–	–	–	–	67	33
CC(=O)c1ccc(NC(=O)c2ccc(-c3nc(COc4ccc(C)cc4)c(C)o3)cc2)cc1	·	·	·	–	·	·
Cc1nn(C(=O)c2ccc3c(c2)OCO3)c(N)c1-c1ccccc1	–	–	–	–	76	39
O=C(OCC(=O)N1CCC(c2ccccc2)=N1)c1ccc([N+](=O)[O-])s1	·	15.8µM	·	–	·	·
Cc1cc(C(=O)CN2C(=O)c3cccc(N)c3C2=O)c(C)n1Cc1cccs1	–	–	–	–	84	34
Cc1ccc(-n2nc(CO)c(C(=O)NCCc3ccccc3)n2)cc1C	·	·	·	–	·	·
O=C(COC(=O)C1CCC1)Nc1ccc(OC(F)F)cc1	–	–	–	–	–	–
Cc1cccc2cc(/C=C/C(=O)c3ccco3)c(Cl)nc12	–	–	–	–	–	12
Cc1ccccc1C(=O)N/N=C/c1ccsc1C	–	–	–	–	125	81
O=C(N=Nc1ccc(NOC(=O)c2ccccc2Br)cc1)c1ccccc1O	?	·	?	·	–	–
Cc1ccc2c(nc3s/c(=C\c4ccc(-c5ccccc5C(=O)O)o4)c(=O)n32)c1C	–	·	–	–	–	–
Cc1cc(C)c(C(=O)CSc2nnc(C)c(=O)[nH]2)cc1C	–	–	–	–	95	48
COc1ccc(NC(=O)c2cc(-c3cccs3)on2)cc1OC	–	–	–	–	–	24
Cc1ccc(CNC(=O)CSC2=Nc3ccccc3N=C(c3ccc(F)cc3)C2)cc1	·	·	·	–	·	·
O=C(COc1ccccc1)Nc1cccc(-c2nc3cc4ccccc4cc3[nH]2)c1	–	?	–	–	79	70
Cc1ncoc1C(=O)N1CCCC(C(=O)c2ccc(-c3ccccc3)cc2)C1 (configuration not stated)	–	–	–	–	–	–
COc1ccc2c(COC(=O)c3n[nH]c4ccccc34)cc(=O)oc2c1	–	–	–	–	106.8	26.0
O=C(N/N=C/c1ccc(-c2cccc(C(F)(F)F)c2)o1)c1ccccc1O	–	–	–	–	–	–
Cc1ccc2c(COC(=O)C3=COCCO3)cc(=O)oc2c1	–	–	–	–	89	64
CC(C)(C)n1ncc2c(=O)n(CC(=O)c3ccccc3)cnc21	–	–	–	–	80.7	55.8
COc1ccccc1C(=O)NCc1nc2cccnc2n1Cc1ccc(F)cc1	·	·	·	–	·	·
Nc1nnc(SCc2ccccc2Cl)s1	–	–	–	–	–	–
O=C1/C(=C/c2cccnc2)N=C2CCCCCN12	–	–	–	–	–	–
SMILES	FBPA Giardia inh	RE007 growth inh	LmPK inhibitor	TbPYK inhibitor	Shiga toxin inh	CHX counter
Cc1c(C(=O)NC2CCCCC2)oc2ccc(F)cc12	–	–	–	–	114	51
COCCNC(=O)c1cc(S(=O)(=O)N2CCOCC2)ccc1SCc1cccc(OC)c1OC	–	–	–	–	–	–
COC(=O)c1cccc(-c2ccc(C(c3c(C)[nH][nH]c3=O)c3c(C)[nH][nH]c3=O)o2)c1	14µM	–	–	–	–	–
CCOc1ccc(NC(=O)c2cc3cc(C)ccc3n2C)cc1	·	·	·	–	·	·
Cc1ccccc1Nc1c(-c2ccc(Br)o2)nc2ccc(Cl)cn12	·	·	·	–	·	·
NNC(=O)C(Cc1ccc(O)cc1)N1Cc2ccccc2C1=O (configuration not stated)	–	–	–	–	–	–
O=C(NC(=S)Nc1cccc(Cl)c1N1CCCCC1)c1ccc2c(c1)OCCO2	–	–	–	–	–	20.1
Cc1nn(-c2ccccc2)c(Cl)c1/C=N\NC(=O)c1cncc(Br)c1	–	–	–	–	–	–
O=C(COc1ccc(S(=O)(=O)NCc2ccccc2)cc1Cl)NCc1ccncc1	–	–	–	–	–	–
O=C(Nc1cc(Cl)ccc1Cl)c1ccc(-c2ccccc2)cc1	–	–	–	–	–	17.2
CN1C(=O)C2(c3ccccc31)c1c(oc3ccccc3c1=O)C(=O)N2CCCO (configuration not stated)	–	–	–	–	–	–
c1ccc(Oc2cc(-c3ccccc3)ncn2)cc1	–	?	–	–	127	59
CCOC(=O)CNC(=O)N1CCN(S(=O)(=O)c2ccc3c(ccn3C)c2)CC1	·	·	·	–	·	·
O=C(O)c1ccc(CNC(=O)C23CC4CC(CC(C4)C2)C3)cc1	–	–	–	–	–	–
CNC(C)C#Cc1ccc2oc3cc(C)c(C)cc3c(=O)c2c1 (configuration not stated)	·	–	·	–	·	·
COc1ccc(NC2CCCN(C(=O)c3csc(C(C)C)n3)C2)cc1 (configuration not stated)	–	–	–	–	–	–
CC(=O)C(Sc1nn(C)c(=S)s1)C(=O)Nc1ccccc1 (configuration not stated)	?	?	–	31.6µM	113.5	51.2
Cc1ccc(Nc2nc(-c3sc(NC(=O)c4cccc(Cl)c4)nc3C)cs2)cc1	–	·	–	·	–	–
O=C(CSc1nc2c(c(=O)[nH]1)CCCC2)Nc1ccc(Br)cc1	·	·	·	–	·	·
COc1ccc(C(=O)Nc2ccccc2C(=O)NC(Cc2ccc(O)cc2)C(=O)NNC(=O)c2ccccc2Cl)cc1 (configuration not stated)	–	–	–	–	–	11.5
Cc1ccc(S(=O)(=O)NCl)cc1	·	·	·	–	·	·
S=C(NCCc1ccccc1)Nc1ccc(Br)cc1	–	–	–	–	–	53
CC(=O)Nc1ccc(N/C=C2/CCCC2=O)cc1	–	–	–	–	49	11
CSc1nc2c([nH]c3ccccc32)c(=O)n1-c1ccc(C)cc1	·	·	·	–	·	·
CC(C)CC(N)c1csc(Nc2cnccn2)n1 (configuration not stated)	·	–	·	–	·	·
SMILES	FBPA Giardia inh	RE007 growth inh	LmPK inhibitor	TbPYK inhibitor	Shiga toxin inh	CHX counter
CCOc1ccccc1CNC(=O)CCn1c(=O)c2cccn2c2ccc(F)cc21	·	·	·	–	·	·
Cc1ccc(Cc2cn3cc(-c4ccccc4)nc3s2)cc1	·	·	·	–	·	·
N/C(=N\N=C\c1ccc(O)c(O)c1)c1nonc1N	–	–	?	–	67.1	43.0
O=C(c1ccc(Cl)cc1)N1N=CCC1(O)c1ccc(Cl)cc1 (configuration not stated)	–	–	–	–	–	21.9
CCCCCOc1ccc(CSc2ncn[nH]2)cc1	–	–	–	–	72	39
CCOC(=O)c1nc2c(ccc3ccccc32)cc1C	–	–	–	–	42	17
COc1ccc(NC(=O)c2csc(Cc3ccc(Cl)cc3)n2)cc1	–	–	–	–	–	–

Source: PubChem BioAssay (National Center for Advancing Translational Sciences (NCATS))
